Laboratory results: ChEMBL document CHEMBL4513155, “CO-ADD screening of University of Sydney (Australia) compounds” (2021)
Results with a measured potency or affinity are listed apart.

Columns and labels:
Staphylococcus aureus = conditions: Concentration 32 ug.mL-1; ASSAY_TEST Inhibition of Bacterial Growth; detection method Absorption (OD600); MEDIA CAMHB; plate type 384well; NBS; CORNING #3640; time 18 hr
Escherichia coli = conditions: Concentration 32 ug.mL-1; ASSAY_TEST Inhibition of Bacterial Growth; detection method Absorption (OD600); MEDIA CAMHB; plate type 384well; NBS; CORNING #3640; time 18 hr

| SMILES | Inhibition (Staphylococcus aureus) [%] | Inhibition (Escherichia coli) [%] |
| --- | --- | --- |
| Fc1ccc(CCOc2cncc3nnc(-c4ccc(Cl)cc4)n23)cc1F | -7.02 | -0.47 |
| N#Cc1ccc(-c2nnc3cncc(OCC(O)c4ccc(F)c(F)c4)n23)cc1 (centres undefined) | -3.19 | 2.25 |
| CN(C)C(COc1cncc2nnc(-c3ccc(C#N)cc3)n12)c1ccc(F)c(F)c1 (centres undefined) | -0.93 | 3.93 |
| Fc1ccc(CCOc2cncc3nnc(-c4ccc(C(F)(F)F)nc4)n23)cc1F | 6.53 | 1.6 |
| COC(COc1cncc2nnc(-c3ccc(C#N)cc3)n12)c1ccc(F)c(F)c1 (centres undefined) | -4.85 | 2.52 |
| CCN1C(=O)c2cccc3c(-c4cn(CCN5CCCNCCN(CCn6cc([C@]7(O)CC[C@H]8[C@@H]9CCc%10cc(O)ccc%10[C@H]9CC[C@@]87C)nn6)CCCNCC5)nn4)ccc(c23)C1=O.OCCN1CCN(CCCN2c3ccccc3Sc3ccc(Cl)cc32)CC1.[O-][Cl+3]([O-])([O-])[O-].[O-][Cl+3]([O-])([O-])[O-].[Zn+2] | 38.05 | 0.56 |
| O.O=C1c2cccc3c(-n4cc(CN5CCCNCCN(Cc6cn(-c7ccc8c9c(cccc79)C(=O)N(CCCO)C8=O)nn6)CCCNCC5)nn4)ccc(c23)C(=O)N1CCCO.[Cl-].[Cl-].[Zn+2] | 7.81 | 6.15 |
